Reference: article PMC4336329 (PLoS ONE, 2015)
About 14,000 (4.5%) of roughly 310,000 compounds showed an effect of 50% or more. The effect is printed as a negative number. This is one part of a sample in which strong results are shown more often than they occur.

Target: human ether-à-go-go-related gene (hERG) potassium channel (human, UniProt Q12809)
Assay: primary screen, population patch clamp on CHO cells stably expressing hERG; higher = less effect of the substance
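Also: peak tail current of the secondary pulse compared with the same well before compound.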

Chain of human ether-à-go-go-related gene (hERG) potassium channel (Q12809 whole entry, looked up): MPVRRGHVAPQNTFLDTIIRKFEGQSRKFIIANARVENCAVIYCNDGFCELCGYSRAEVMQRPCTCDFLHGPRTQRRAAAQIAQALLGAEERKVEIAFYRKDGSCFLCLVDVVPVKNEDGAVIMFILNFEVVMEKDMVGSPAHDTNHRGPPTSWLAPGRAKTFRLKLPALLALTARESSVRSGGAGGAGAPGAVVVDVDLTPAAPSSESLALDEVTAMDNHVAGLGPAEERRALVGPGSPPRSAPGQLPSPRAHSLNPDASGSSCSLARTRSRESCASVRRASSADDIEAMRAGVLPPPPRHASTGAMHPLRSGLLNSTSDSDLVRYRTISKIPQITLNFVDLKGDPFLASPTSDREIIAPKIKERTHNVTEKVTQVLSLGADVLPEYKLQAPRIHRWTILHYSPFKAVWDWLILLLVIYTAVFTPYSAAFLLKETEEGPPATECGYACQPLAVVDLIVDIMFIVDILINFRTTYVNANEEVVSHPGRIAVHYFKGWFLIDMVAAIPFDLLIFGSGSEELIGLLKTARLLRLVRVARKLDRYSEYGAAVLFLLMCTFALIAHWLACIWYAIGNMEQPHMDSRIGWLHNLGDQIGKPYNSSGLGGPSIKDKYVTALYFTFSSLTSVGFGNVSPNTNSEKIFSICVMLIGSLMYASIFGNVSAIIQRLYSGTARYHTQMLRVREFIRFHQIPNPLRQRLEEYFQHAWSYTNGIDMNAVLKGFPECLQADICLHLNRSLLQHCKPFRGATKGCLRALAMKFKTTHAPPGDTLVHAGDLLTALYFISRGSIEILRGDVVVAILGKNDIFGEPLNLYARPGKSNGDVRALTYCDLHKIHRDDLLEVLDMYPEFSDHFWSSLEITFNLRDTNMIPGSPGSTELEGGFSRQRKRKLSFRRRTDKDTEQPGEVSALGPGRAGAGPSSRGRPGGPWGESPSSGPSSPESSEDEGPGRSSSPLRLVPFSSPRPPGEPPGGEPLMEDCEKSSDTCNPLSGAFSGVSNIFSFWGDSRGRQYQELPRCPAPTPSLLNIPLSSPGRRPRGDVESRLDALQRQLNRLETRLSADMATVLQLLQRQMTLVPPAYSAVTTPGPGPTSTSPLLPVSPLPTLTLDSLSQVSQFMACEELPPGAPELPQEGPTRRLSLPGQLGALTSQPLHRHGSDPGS

| Compound | hERG current change (%, negative = inhibition) at 10uM [%] |
| --- | --- |
| NC(=O)c1cc(S(=O)(=O)NCc2ccc(F)cc2)cs1 | 3.37 |
| COc1ccc(OCc2nn3c(-c4ccco4)nnc3s2)cc1 | -36.6 |
| COc1ccc(N2CCN(CC(O)COC(c3ccc(F)cc3)c3ccc(F)cc3)CC2)cc1.O=C(O)C(=O)O (centres unmarked) | -81.6 |
| CCOC(=O)N1CCN(C(=O)CSCC(=O)Nc2nc(-c3ccc(-c4ccccc4)cc3)cs2)CC1 | -11.9 |
| COc1ccc(CCNS(=O)(=O)c2cccc(F)c2)cc1OC | -1.75 |
| O=C(c1cccc(Br)c1)N1CCN(C(=O)c2cccc(Br)c2)CC1 | -28.5 |
| CCc1cc(C(=O)N2CCN(c3ccccc3OC)CC2)sc1C | -15 |
| COc1cc(OC)cc(C(=O)NNC(=S)Nc2ccccc2OC)c1 | 10.8 |
| CC(=O)c1ccc(S(=O)(=O)N2CCC3(CC2)CC(=O)c2ccccc2O3)cc1 | -42.6 |
| CCc1nc(-c2ccccc2)cc(=O)[nH]1 | -6.29 |
| O=C(CCCOc1ccc(Cl)cc1Cl)Nc1ccccn1 | 24.2 |
| NS(=O)(=O)c1cccnc1Nc1cccc(Cl)c1 | 11.8 |
| CCOC(=O)C1CCN(C(=O)c2ccc(OCC(=O)Nc3ccc(OCC)cc3)c(OC)c2)CC1 | -19.5 |
| Cc1ccccc1COC(=O)c1cc([N+](=O)[O-])ccc1N1CCOCC1 | -18.8 |
| O=C(N/C(=C/C=C/c1ccccc1)C(=O)N1CCCCC1)c1ccc([N+](=O)[O-])cc1 | -72.8 |
| Cc1ccc(S(=O)(=O)N2CCN(c3nccnc3C#N)CC2)cc1 | -54.8 |
| C=CCn1cc(C(=O)NCc2cccnc2)c(=O)c2cc(S(=O)(=O)N(CC)CC)ccc21 | -74.4 |
| COCCN1C(=O)c2cc(C(=O)Nc3cccc(F)c3)ccc2C1Nc1cccc(F)c1 (centres unmarked) | 7.71 |
| COc1ccccc1N1CCN(CC(=O)NCc2ccc(Cl)cc2)CC1 | -0.607 |

| Compound | hERG current change (%, negative = inhibition) at 10uM [%] |
| --- | --- |
| O=C(NCC(=O)N1CC=C(c2ccccc2)CC1)c1ccco1 | -78.4 |
| COc1ccccc1NC(=O)Nc1nn(C)c2cccc(OC)c12 | 2.03 |
| CN(C)c1ccc(C2N(C(=O)N3CCOCC3)CCN2S(=O)(=O)c2ccccc2)cc1 (centres unmarked) | 3.98 |
| COc1ccccc1-n1c(=O)c2c3c(sc2n2c(SC)nnc12)CCC3 | -12.5 |
| O=C(C1CC1)N1CCc2cc(Br)cc(S(=O)(=O)N3CCCCCC3)c21 | -16.5 |
| CN(C)CCC#CC(O)(c1ccccc1)c1ccccc1 | -32.1 |
| O=[N+]([O-])/C=C/c1cn(Cc2ccc(Cl)cc2)c2ccccc12 | 2.65 |
| Cc1ccc(F)cc1CNC(=O)c1cc(COc2ccc3ncccc3c2)on1 | 5.04 |
| OCCC1CCCCN1CC(O)COCc1ccc(Cl)cc1 (centres unmarked) | -7.29 |
| c1ccc(-c2noc(-c3ccccc3-c3ccccc3)n2)cc1 | 5.26 |
| Cc1ccc(CN2CC(C(=O)N3CCN(S(=O)(=O)c4cccc(F)c4)CC3)CC2=O)cc1 (centres unmarked) | -32.6 |
| COc1cc(C(=O)N2CCCN(c3nc4cc(C)ccc4cc3C#N)CC2)cc(OC)c1OC | -53.5 |
| CN(Cc1ccccc1)C(=O)COC(=O)c1cc(S(=O)(=O)N(C)C)ccc1N1CCCC1 | 1.93 |
| COCCN(C(=O)c1csnn1)C(C(=O)NC1CCCC1)c1ccccc1 (centres unmarked) | 3.23 |
| CC(=O)N(Cc1ccc(F)cc1)C1=C(NCCc2ccccc2)C(=O)c2ccccc2C1=O | -0.648 |
| Cc1ccccc1OCCCCn1c(CO)nc2ccccc21 | -45.1 |
| c1ccc2c(c1)[nH]c1c(NCC3CCCO3)ncnc12 (centres unmarked) | 11 |
| O=C(Nc1ccnn1C1CCN(Cc2ccccc2OC(F)F)CC1)c1cccnc1 | -12.3 |
| O=C(Nc1ccon1)C12CC3CC(C1)CC(n1cnc([N+](=O)[O-])n1)(C3)C2 | -50.5 |

| Compound | hERG current change (%, negative = inhibition) at 10uM [%] |
| --- | --- |
| O=C(Nc1cccc2ccccc12)NC1CCCCC1O (centres unmarked) | 0.227 |
| CCCCCCOc1ccc(N2C(=O)CC(N3CCN(CCN=CC4C(=O)CC(C)(C)CC4=O)CC3)C2=O)cc1 (centres unmarked) | -32.5 |
| COC(=O)c1ccc(OC)cc1OCC(=O)N1CCN(c2ccc(F)cc2)CC1 | -33 |
| Cc1ccc(Oc2ncccc2/C=N/OCc2ccc(Cl)cc2Cl)cc1 | 14.7 |
| Cc1ccccc1NC(=O)CCN1CCN(Cc2ccccc2)CC1 | -27.2 |
| CCOc1cc2nc(-c3ccc(OC)c(OC)c3)nc(N3CCOCC3)c2cc1OC | -15.5 |
| O=C(Cc1ccc(F)cc1)N1CCN(c2ccc(F)cc2)CC1 | 0.483 |
| CC(C)c1csc(CN2CCC(CO)(Cc3cccc(F)c3)CC2)n1 | -17.3 |
| CCCCNC(=O)C1CCC(CNS(=O)(=O)c2c(C)cc(C)cc2C)CC1 (centres unmarked) | 3.09 |
| Cn1cc(CN2CCC(CO)(CCCc3ccccc3)CC2)c(-c2ccccc2)n1 | -66.3 |
| CCOC(=O)c1ccc(NC(=S)N2CCN(CCN=CC3=C(O)CC(c4ccccc4)CC3=O)CC2)cc1 (centres unmarked) | -19.9 |
| CC(NC(=S)NCCc1ccccc1)C(c1cccs1)N1CCN(C)CC1 (centres unmarked) | -35.7 |
| O=C(NCc1ccccc1CN1CCCC1)c1cc2cc(Cl)ccc2o1 | -74.6 |
| O=C(OCc1nnc(-c2ccccc2)o1)C1CC(=O)N(CCc2ccccc2)C1 (centres unmarked) | -31 |
| CC(C)(C)c1ccc(C(=O)N2CCC(C(=O)N3CCCCC3)CC2)cc1 | -3.01 |
| CCC(C)(C)c1ccc(O)cc1 | 6.62 |
| CC(=O)c1ccc(OCC(=O)Nc2c(C)nn(-c3ccccc3)c2C)cc1 | -2.73 |
| COc1ccc(-c2nc(SC)n(C(=O)c3ccco3)n2)cc1 | 13.7 |
